Source: PubChem BioAssay (Tox21)
Where “and” joins values, the source holds several entries; their conditions need not be identical. Identical values can stand only once. Inconclusive results are not listed. Calls of active or inactive are those of the source. Unless noted, calls follow the shape of the dose curve; as a rule, active = well fitted curve in the direction sought with a large enough effect in the repeat runs; inconclusive = weak or mixed curves; inactive = no such curve, though single readings can be large; an effect the other way counts as inactive or inconclusive.

Assays:
[1] = target: Acetylcholinesterase (Homo sapiens) (UniProt P22303); test: Acetylcholinesterase (AChE) small molecule antagonists: enzyme-based qHTS assay (AID 1347397; calls by dose curve; also: nearly all actives have a fitted effect of over 55% in size); details: Potency: AChE enzyme activity inhibition
Acetylcholinesterase (Homo sapiens), sequence (P22303 whole entry, looked up): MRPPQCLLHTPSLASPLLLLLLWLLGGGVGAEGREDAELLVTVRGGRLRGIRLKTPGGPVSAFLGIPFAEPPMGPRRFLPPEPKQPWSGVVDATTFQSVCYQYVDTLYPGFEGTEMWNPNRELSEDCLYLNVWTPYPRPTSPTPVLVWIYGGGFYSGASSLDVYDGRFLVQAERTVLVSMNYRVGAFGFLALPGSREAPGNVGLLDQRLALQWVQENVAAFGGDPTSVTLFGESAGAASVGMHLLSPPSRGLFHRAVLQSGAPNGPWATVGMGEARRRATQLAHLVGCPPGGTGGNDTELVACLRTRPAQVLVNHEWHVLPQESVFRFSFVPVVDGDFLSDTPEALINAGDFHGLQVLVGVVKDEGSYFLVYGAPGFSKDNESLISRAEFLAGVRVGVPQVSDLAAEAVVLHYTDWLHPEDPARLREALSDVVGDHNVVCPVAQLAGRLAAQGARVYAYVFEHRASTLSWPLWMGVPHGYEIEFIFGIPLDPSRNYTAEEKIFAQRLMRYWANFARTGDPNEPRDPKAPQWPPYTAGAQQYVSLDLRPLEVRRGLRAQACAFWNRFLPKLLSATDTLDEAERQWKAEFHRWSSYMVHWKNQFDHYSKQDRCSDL
Outline: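 In this quantitative HTS, compounds from the Tox21 10K collection were preincubated 30 min at ambient temperature with recombinant human AChE dispensed at 50 mU/mL. Hydrolysis of acetylthiocholine was then followed for 10 min by DTNB colour development.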

[2] = target: Acetylcholinesterase (Homo sapiens) (UniProt P22303); test: Acetylcholinesterase (AChE) small molecule antagonists: fluorescence cell-based qHTS assay (AID 1347398; calls by dose curve; also: nearly all actives have a fitted effect of over 50% in size; also: potency is read from the fitted curve at half-maximal effect); details: Potency: AChE activity
Outline: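 Cells (SH-SY5Y) attached overnight, were dosed with compound or DMSO vehicle for 30 min at 37 C, and then incubated 40 min at room temperature with acetylthiocholine and Thiolite Green; green fluorescence indexed AChE activity.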

[3] = target: Acetylcholinesterase (Homo sapiens) (UniProt P22303); test: Acetylcholinesterase (AChE) small molecule antagonists: enzyme-based qHTS assay with human liver microsomes (AID 1347399; calls by dose curve; also: nearly all actives have a fitted effect of over 60% in size); details: Potency: qHTS inhibition
Outline: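 Recombinant human AChE (50 mU/mL in the enzyme mix) and human liver microsomes (0.25 mg/mL final) were preincubated with compound and NADPH (0.25 mg/mL final) for 30 min at 37 C. Acetylthiocholine/DTNB was then added; thiocholine was read colorimetrically after 10 min at room temperature.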

[4] = target: Cytochrome P450 1A2 (Homo sapiens) (UniProt P05177); test: Cytochrome P450 Family 1 Subfamily A Member 2 (CYP1A2) small molecule antagonists: luciferase reporter qHTS assay (AID 1671199); also: nearly all actives have a fitted effect of over 50% in size; also: potency is read from the fitted curve at half-maximal effect; as to activity change, negative = inhibition: series mostly up to about 120 µM
Cytochrome P450 1A2 (Homo sapiens), sequence (P05177 whole entry, looked up): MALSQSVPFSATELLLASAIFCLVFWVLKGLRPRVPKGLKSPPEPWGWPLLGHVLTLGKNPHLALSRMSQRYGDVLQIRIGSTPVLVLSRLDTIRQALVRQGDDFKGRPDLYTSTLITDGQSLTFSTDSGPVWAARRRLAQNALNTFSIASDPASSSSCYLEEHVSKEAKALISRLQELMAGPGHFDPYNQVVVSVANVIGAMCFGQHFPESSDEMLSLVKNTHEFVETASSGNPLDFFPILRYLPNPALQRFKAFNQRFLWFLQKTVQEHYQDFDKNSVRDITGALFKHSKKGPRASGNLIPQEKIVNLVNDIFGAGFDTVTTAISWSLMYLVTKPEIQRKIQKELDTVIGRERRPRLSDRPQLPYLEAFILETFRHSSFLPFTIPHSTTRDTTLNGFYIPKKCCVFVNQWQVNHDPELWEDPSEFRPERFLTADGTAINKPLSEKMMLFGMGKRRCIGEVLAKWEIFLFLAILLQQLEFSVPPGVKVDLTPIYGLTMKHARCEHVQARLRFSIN
Outline: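 Luminescence readout (relative luminescence units) after luciferin detection reagent, 20 min RT. Preceded by 1 h room-temperature CYP1A2 reaction with NADPH regeneration solution following 10 min compound preincubation with enzyme and proluciferin substrate. Furafylline positive control.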

[5] = target: Cytochrome P450 3A4 (Homo sapiens) (UniProt P08684); test: Cytochrome P450 Family 3 Subfamily A Member 4 (CYP3A4) small molecule antagonists: luciferase reporter qHTS assay (AID 1671201); also: nearly all actives have a fitted effect of over 50% in size; also: potency is read from the fitted curve at half-maximal effect; as to activity change, negative = inhibition: series mostly up to about 120 µM
Cytochrome P450 3A4 (Homo sapiens), sequence (P08684 whole entry, looked up): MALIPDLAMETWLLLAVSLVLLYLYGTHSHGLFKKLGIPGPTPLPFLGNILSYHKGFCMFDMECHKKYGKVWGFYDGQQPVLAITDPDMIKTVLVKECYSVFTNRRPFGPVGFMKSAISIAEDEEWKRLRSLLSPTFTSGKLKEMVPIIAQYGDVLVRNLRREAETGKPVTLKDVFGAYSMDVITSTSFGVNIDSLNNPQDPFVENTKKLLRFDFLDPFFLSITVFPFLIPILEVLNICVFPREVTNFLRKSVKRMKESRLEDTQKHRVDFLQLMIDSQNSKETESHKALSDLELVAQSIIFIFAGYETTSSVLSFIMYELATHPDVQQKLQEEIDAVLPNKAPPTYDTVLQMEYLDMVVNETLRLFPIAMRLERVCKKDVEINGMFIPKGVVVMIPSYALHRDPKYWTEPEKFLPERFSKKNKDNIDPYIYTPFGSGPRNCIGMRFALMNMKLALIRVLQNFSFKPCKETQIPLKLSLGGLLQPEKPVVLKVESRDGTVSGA
Outline: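 Luminescent readout (RLU) proportional to CYP3A4 activity, from luciferin generated off a proluciferin substrate. Enzyme–substrate mix plus compound 10 min at room temp, NADPH regeneration 1 h, detection reagent 20 min.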

[6] = target: Cytochrome P450 2C19 (Homo sapiens) (UniProt P33261); test: Cytochrome P450 Family 2 Subfamily C Member 19 (CYP2C19) small molecule antagonists: luciferase reporter qHTS assay (AID 1671197); also: nearly all actives have a fitted effect of over 65% in size; also: potency is read from the fitted curve at half-maximal effect; as to activity change, negative = inhibition: series mostly up to about 120 µM
Cytochrome P450 2C19 (Homo sapiens), sequence (P33261 whole entry, looked up): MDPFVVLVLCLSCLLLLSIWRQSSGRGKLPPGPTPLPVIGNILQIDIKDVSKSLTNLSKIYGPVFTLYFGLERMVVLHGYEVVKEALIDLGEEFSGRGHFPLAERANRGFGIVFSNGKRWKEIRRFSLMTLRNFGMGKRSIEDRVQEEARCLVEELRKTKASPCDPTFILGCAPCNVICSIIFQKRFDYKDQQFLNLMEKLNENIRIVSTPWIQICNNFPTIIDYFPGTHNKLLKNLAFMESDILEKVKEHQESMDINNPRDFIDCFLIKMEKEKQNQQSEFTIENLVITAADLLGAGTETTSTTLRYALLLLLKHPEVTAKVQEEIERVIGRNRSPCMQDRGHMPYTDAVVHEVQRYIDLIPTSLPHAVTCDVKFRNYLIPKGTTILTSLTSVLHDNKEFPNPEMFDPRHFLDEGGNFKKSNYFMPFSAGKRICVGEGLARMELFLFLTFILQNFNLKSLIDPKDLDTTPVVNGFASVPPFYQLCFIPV
Outline: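 P450-Glo CYP2C19 screening system; proluciferin substrate; DMSO compound stocks; 10 min RT preincubation; NADPH regeneration, 1 h at 37C; luciferin detection reagent, 20 min RT; luminescence as RLU.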

[7] = target: Cytochrome P450 2C9 (Homo sapiens) (UniProt P11712); test: Cytochrome P450 Family 2 Subfamily C Member 9 (CYP2C9) small molecule antagonists: luciferase reporter qHTS assay (AID 1671198); also: nearly all actives have a fitted effect of over 50% in size; also: potency is read from the fitted curve at half-maximal effect; as to activity change, negative = inhibition: series mostly up to about 120 µM
Cytochrome P450 2C9 (Homo sapiens), sequence (P11712 whole entry, looked up): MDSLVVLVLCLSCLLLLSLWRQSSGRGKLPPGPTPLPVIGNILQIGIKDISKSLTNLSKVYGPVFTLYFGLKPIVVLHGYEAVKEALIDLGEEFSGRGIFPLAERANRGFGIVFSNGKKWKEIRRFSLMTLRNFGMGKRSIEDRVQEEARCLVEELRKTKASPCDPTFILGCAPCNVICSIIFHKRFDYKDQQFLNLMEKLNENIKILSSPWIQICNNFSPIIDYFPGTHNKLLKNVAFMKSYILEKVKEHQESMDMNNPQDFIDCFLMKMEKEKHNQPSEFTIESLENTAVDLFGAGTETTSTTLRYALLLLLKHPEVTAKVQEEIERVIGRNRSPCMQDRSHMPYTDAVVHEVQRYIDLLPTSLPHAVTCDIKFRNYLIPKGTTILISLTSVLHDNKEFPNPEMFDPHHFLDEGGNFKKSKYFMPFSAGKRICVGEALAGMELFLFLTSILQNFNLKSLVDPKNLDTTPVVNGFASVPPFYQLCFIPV
Outline: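 P450-Glo proluciferin substrate with CYP2C9 enzyme; 10 min RT preincubation, then NADPH regeneration 1 h at 37C; luciferin detection reagent 20 min RT, luminescence in relative luminescence units.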

[8] = target: Voltage-gated inwardly rectifying potassium channel KCNH2 (Homo sapiens) (UniProt Q12809); test: Human Ether-a-go-go-Related Gene (hERG) channel small molecule antagonists: fluorescence cell-based qHTS assay (AID 1671200); also: nearly all actives have a fitted effect of over 50% in size; also: potency is read from the fitted curve at half-maximal effect;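 as to activity change, negative = inhibition: hERG-expressing U2OS cells given a thallium stimulus after FluxOR II dye loading; series mostly up to about 77 µM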
Voltage-gated inwardly rectifying potassium channel KCNH2 (Homo sapiens), sequence (Q12809 whole entry, looked up): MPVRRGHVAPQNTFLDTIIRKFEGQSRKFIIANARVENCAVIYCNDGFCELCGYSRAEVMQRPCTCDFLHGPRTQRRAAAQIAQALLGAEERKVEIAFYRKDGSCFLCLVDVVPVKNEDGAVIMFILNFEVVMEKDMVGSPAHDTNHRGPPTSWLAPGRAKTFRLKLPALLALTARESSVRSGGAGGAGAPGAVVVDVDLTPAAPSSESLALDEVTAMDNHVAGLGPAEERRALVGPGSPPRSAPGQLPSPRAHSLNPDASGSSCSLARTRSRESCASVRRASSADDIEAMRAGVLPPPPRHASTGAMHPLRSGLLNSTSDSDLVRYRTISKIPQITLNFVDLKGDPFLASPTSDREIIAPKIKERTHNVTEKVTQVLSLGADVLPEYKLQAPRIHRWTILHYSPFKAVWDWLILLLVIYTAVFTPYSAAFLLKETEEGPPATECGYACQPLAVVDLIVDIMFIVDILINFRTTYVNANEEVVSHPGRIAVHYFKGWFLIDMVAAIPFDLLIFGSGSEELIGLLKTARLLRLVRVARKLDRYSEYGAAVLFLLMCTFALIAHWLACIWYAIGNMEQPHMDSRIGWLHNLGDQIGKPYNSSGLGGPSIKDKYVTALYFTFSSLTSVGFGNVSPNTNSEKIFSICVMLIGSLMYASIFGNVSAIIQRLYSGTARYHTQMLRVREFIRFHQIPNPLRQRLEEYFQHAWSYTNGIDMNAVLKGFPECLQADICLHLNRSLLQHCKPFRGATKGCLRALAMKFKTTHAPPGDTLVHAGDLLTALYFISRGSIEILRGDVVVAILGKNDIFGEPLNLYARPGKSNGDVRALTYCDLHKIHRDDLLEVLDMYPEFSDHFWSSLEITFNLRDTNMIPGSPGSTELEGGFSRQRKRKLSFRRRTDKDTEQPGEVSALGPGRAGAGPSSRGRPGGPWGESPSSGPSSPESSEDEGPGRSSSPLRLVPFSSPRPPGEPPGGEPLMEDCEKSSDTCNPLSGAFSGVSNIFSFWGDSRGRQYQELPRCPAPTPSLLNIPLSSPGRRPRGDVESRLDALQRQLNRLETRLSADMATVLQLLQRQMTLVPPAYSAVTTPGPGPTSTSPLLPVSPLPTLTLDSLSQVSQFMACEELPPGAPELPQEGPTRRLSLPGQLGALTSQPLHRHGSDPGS
Outline: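 Read-out: thallium influx as a surrogate for potassium, tracked as fluorescence (480 nm ex/540 nm em) every second for 2 min after Stimulus Buffer addition in dye-loaded hERG-U2OS cells.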

[9] = target: Cytochrome P450 2D6 (Homo sapiens) (UniProt P10635); test: Cytochrome P450 Family 2 Subfamily D Member 6 (CYP2D6) small molecule antagonists: luciferase reporter qHTS assay (AID 1671196); also: nearly all actives have a fitted effect of over 50% in size; also: potency is read from the fitted curve at half-maximal effect; as to activity change, negative = inhibition: series mostly up to about 120 µM
Cytochrome P450 2D6 (Homo sapiens), sequence (P10635 whole entry, looked up): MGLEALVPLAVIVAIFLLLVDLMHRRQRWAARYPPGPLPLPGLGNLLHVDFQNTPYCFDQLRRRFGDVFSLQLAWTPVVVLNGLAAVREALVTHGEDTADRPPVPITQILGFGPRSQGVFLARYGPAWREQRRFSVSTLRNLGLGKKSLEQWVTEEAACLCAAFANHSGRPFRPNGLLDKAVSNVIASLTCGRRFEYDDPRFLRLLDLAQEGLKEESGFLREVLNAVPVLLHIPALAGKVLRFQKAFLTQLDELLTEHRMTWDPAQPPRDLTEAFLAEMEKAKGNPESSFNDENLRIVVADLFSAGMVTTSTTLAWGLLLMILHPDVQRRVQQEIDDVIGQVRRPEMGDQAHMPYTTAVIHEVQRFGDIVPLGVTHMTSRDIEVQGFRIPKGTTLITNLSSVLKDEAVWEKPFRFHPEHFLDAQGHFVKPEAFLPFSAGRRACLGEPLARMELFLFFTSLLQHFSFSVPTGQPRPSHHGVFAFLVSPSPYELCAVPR
Outline: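 Luminogenic proluciferin substrate, CYP2D6 enzyme; 10 min RT preincubation with compound, NADPH regeneration system added, 1 h RT. Stop/detection reagent, 20 min RT, luminescence read (RLU). Signal proportional to CYP activity.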
% is scaled to controls: 0 for no effect and ±100 for the full control effect.

O=c1[nH]c2ccccc2n1C1CCN(CCCC(c2ccc(F)cc2)c2ccc(F)cc2)CC1
inactive: Potency [1] | Potency [2] | Potency [3] | Potency [4] | Potency [5]

C[C@H]1CC[C@@H]2[C@@H](C)[C@H]3[C@H](C[C@H]4[C@@H]5CC=C6CC(O[C@@H]7O[C@H](CO)[C@H](O)[C@H](O[C@@H]8O[C@H](CO)[C@@H](O)[C@H](O)[C@H]8O)[C@H]7O[C@H]7O[C@@H](C)[C@H](O)[C@@H](O)[C@H]7O)CC[C@]6(C)[C@H]5CC[C@]34C)N2C1 (stereo not given in full)
active: Potency [2] 2.92 µM
inactive: Potency [1] | Potency [3] | Potency [6] | Potency [7] | Potency [8] | Potency [5]

CC(C)N1C(=O)N(c2ccccc2)CSC1=NC(C)(C)C
active: Potency [7] 6.33 µM | Potency [4] 31.7 µM | Potency [5] 31.7 µM
inactive: Potency [1] | Potency [2] | Potency [3]

C[CH2][Hg][N]1C(=O)C2C(C1=O)C1(Cl)C(Cl)=C(Cl)C2(Cl)C1(Cl)Cl (stereo not given)
active: Potency [7] 13.5 µM | Potency [5] 13.5 µM
inactive: activity change, negative = inhibition [1] -5.88% [at 23.6 µM] | activity change, negative = inhibition [2] 11.1% [at 23.8 µM] | activity change, negative = inhibition [3] -0.312% [at 23.6 µM]

CC(=O)C(Cl)(Cl)Cl
active: Potency [6] 54.5 µM | Potency [7] 15.3 µM
inactive: Potency [1] | Potency [2] | Potency [3] | Potency [8] | Potency [5]

COC[C@H](C)N(C(=O)CCl)c1c(C)csc1C
inactive: Potency [1] | Potency [2] | Potency [3] | Potency [7] | Potency [4] | Potency [8]

CSCCCN=C=S
active: Potency [6] 71 µM
inactive: Potency [1] | Potency [2] | Potency [3] | Potency [4] | Potency [5]

BrCC(Br)c1ccccc1 (stereo not given)
inactive: Potency [1] | Potency [2] | Potency [3] | Potency [8] | Potency [5]

COC(=O)N(C(=O)N1CO[C@@]2(C(=O)OC)Cc3cc(Cl)ccc3C2=N1)c1ccc(OC(F)(F)F)cc1
active: Potency [6] 0.154 µM | Potency [7] 2.73 µM | Potency [5] 2.44 µM
inactive: Potency [1] | Potency [2] | Potency [3] | Potency [8]

O=[N+]([O-])c1ccc(Oc2ccc(C(F)(F)F)cc2[N+](=O)[O-])cc1
inactive: Potency [1] | Potency [2] | Potency [3] | Potency [5]
active: Potency [7] 25.2 µM | Potency [4] 31.7 µM | Potency [8] 6.16 µM

Oc1ccc(I)cc1
active: Potency [7] 71 µM | Potency [4] 39.9 µM
inactive: Potency [1] | Potency [2] | Potency [3] | Potency [8] | Potency [5]

CC(C)(C)C(O)C(Oc1ccc(-c2ccccc2)cc1)n1cncn1 (stereo not given)
inactive: Potency [1] | Potency [2] | Potency [3] | Potency [8]
active: Potency [7] 10 µM | Potency [5] 0.448 µM

O=C1c2ccccc2C(=O)C1C(=O)C(c1ccccc1)c1ccc(Cl)cc1 (stereo not given)
inactive: Potency [1] | Potency [2] | Potency [3] | Potency [8] | Potency [5]
active: Potency [7] 0.0252 µM | Potency [4] 20 µM

Nc1c(Oc2ccccc2)cc(O)c2c1C(=O)c1ccccc1C2=O
inactive: Potency [1] | Potency [2] | Potency [3] | Potency [8] | Potency [5]
active: Potency [7] 17.4 µM | Potency [4] 1.23 µM

CCCCCCCCCBr
inactive: Potency [1] | Potency [2] | Potency [9] | Potency [6] | Potency [7] | Potency [4] | Potency [8] | Potency [5]

COP(N)(=S)OC
inactive: Potency [1] | Potency [2] | Potency [3] | Potency [7] | Potency [4] | Potency [8] | Potency [5]

N#CSCSC#N
active: Potency [6] 72.6 µM | Potency [7] 32.4 µM and 35.2 µM | Potency [4] 23 µM and 28 µM | Potency [8] 56.2 µM and 43.2 µM
inactive: Potency [1] | Potency [2] | Potency [9] | Potency [5]

O=C(Cl)c1ccc(Cl)cc1
inactive: Potency [1] | Potency [2] | Potency [3] | Potency [4] | Potency [8] | Potency [5]

[Cl][Sn]([c]1ccccc1)([c]1ccccc1)[c]1ccccc1
inactive: activity change, negative = inhibition [1] 0% [at 23.6 µM] | activity change, negative = inhibition [2] 12.9% [at 23.8 µM] | activity change, negative = inhibition [3] 0.0872% [at 23.6 µM] | activity change, negative = inhibition [4] -2.03% [at 23.6 µM]
active: Potency [7] 3.79 µM | Potency [8] 2.08 µM | Potency [5] 7.56 µM

CC(C)(O)c1cnn2c(-c3ccc(F)c(-c4c(F)cccc4C#N)c3)cnc2n1
inactive: Potency [1] | Potency [3] | Potency [8]
active: Potency [2] 28.3 µM | Potency [6] 8.94 µM | Potency [7] 1.26 µM | Potency [5] 35.6 µM

N#CCc1ccc(Cl)cc1
inactive: Potency [1] | Potency [2] | Potency [9] | Potency [7] | Potency [8] | Potency [5]
active: Potency [6] 39.9 µM | Potency [4] 31.7 µM

CCc1cc(C)cc(CC)c1-c1c(OC(=O)C(C)(C)C)n2n(c1=O)CCOCC2
active: Potency [5] 8.94 µM
inactive: Potency [1] | Potency [2] | Potency [3] | Potency [7] | Potency [4] | Potency [8]

N#CC(Cl)Cl
inactive: Potency [1] | Potency [2] | Potency [8] | Potency [5]
active: Potency [9] 61.6 µM | Potency [4] 61.6 µM

C[C@@H]1O[C@@H](O[C@@H]2C=C3CC[C@@H]4[C@H](CC[C@]5(C)[C@@H](c6ccc(=O)oc6)CC[C@]45O)[C@@]3(C)CC2)[C@H](O)[C@H](O)[C@H]1O
inactive: Potency [1] | Potency [2] | Potency [9] | Potency [4] | Potency [8] | Potency [5]

C=CCC1=C(C)C(OC(=O)C2C(C=C(C)C)C2(C)C)CC1=O (stereo not given)
inactive: Potency [1] | Potency [3]
active: Potency [9] 30 µM | Potency [6] 1.69 µM | Potency [7] 6.71 µM | Potency [4] 25.9 µM | Potency [8] 29.2 µM
